Records with an inconclusive call do not appear. Activity calls are given as the source filed them. The call rests on the fitted dose curve; in most records, active means well fitted inhibition curve with a large enough effect; inconclusive means small, poorly fitted or top-dose-only effect, or effect the other way; inactive means no such curve, though single readings can be large or run the other way.

This experiment can be described thus: Confirmation Concentration-Response Assay for Inhibitors of the ERK Signaling Pathway using a Homogeneous Screening Assay. Particulars: HEK293 cells, hormone-stimulated phospho-ERK AlphaScreen; series mostly up to 40.9 µM. The source says: qHTS Assay for Inhibitors of the ERK Signaling Pathway using a Homogeneous Screening Assay
NIH Chemical Genomics Center [NCGC]
NIH Molecular Libraries Screening Centers Network [MLSCN]
Assay Submitter (PI): Dr. Wei Zheng, NCGC/NIH
The Ras/extracellular-signal-regulated kinase (ERK) mitogen activated protein (MAP) kinase signaling pathway (ERK1/2 cascade) plays is a key role in transmitting signals from the cell surface to the nucleus (Nishida and Gotoh 1993; Chang and Karin, 2001). The cascade is initiated by the small G-protein Ras, which recruits Raf […], where activation occurs. Alternatively, this pathway can be activated by elevating intracellular cAMP.
Activation of the ERK pathway is essential in increased cell division and cell survival. Sustained and constitutive activation of the ERK pathway, however, has been linked to uncontrolled cell proliferation, increased cell survival, and tumor progression. Thus, the ERK has been as an attractive target for cancer chemotherapy in the past few years (Sebolt-Leopold and Herrera, 2004). Given its physiological and pathological importance, assessment of ERK phosphorylation has been broadly performed in both basic research and drug discovery. Most assays for the measurement of ERK phosphorylation use the antibody-based detection methods, such as western blot and ELISA. These assays require multiple reagent additions with cell wash steps and are not suitable for high-throughput screening.
The current cell-based ERK phosphorylation assay was performed using AlphaScreen platform. AlphaScreen is a two bead-based proximity-dependent chemical energy transfer luminescent assay platform. The assay reagents (ERK SureFire(TM) kit) were supplied from TGR BioSciences (Australia). In the presence of specific antibodies, phosphorylated ERK will bring "donor" and "acceptor" beads to a proximity range (<200 nm), and subsequently lead a chemical luminescent reaction upon exciting donor beads with 680 nm laser. To exclude the assay-related false positives, we used a biotinylated rabbit IgG to perform counter-screen. The biotinylated antibody mimics the phosphorylated ERK1/2 for bringing streptavidin coated beads and protein-A coated beads to a proximity range for the AlphaScreen detection.
NCGC Assay Protocol Summary:
HEK293 cells stably expressing type-1 vasopressin receptor (V1b) were maintained in DMEM medium (Invitrogen, Carlsbad, CA) at 37C under a humidified atmosphere containing 5% CO2 and 95% air. The medium contained 10% FBS, 2 mM L-glutamine, non-essential amino acid, pyruvate and 50 U/ml penicillin and 50 ug/ml streptomycin (Invitrogen). The aliquots of frozen cells were stored at -135C and used for the compound screening. All compounds were screened as titrations from 0.6 nM to 46 uM final concentration. Vasopressin was used to stimulate the ERK phosphorylation pathway. The ERK phosphorylation in cells was determined using an AlphaScreen assay kit provided by PerkinElmer. Data were normalized to the controls for basal activity (DMSO only) and 100% activation (25 nM vasopressin). AC50 values were determined from concentration-response data modeled with the standard Hill equation.
(1) Seed 4 ul/well of resuspended frozen HEK293 cells containing 2000 cells in white 1536-well plates for overnight with 1% FBS at 37C under a humidified atmosphere containing 5% CO2 and 95% air.
(2) Add 23 nL compounds in DMSO solution. The final titration was 0.6 nM to 46 uM.
(3) Incubate at 37C for 30 min.
(4) Dispense 0.5uL vasopressin (25 nM in final)
(5) Incubate at 37C for 5 min.
(6) Dispense 0.5uL of 1:2 diluted 5x lysis buffer.
(7) Incubate at 37C for 10 min.
(8) Dispense 1.5uL of mixture of activation buffer and reaction buffer with AlphaScreen beads (streptavidin donor beads and protein-A acceptor beads, 10 ng/well for each).
(9) Incubate at room temperature for 5 hr.
(10) Detect the assay plate in an EnVision plate reader (PerkinElmer) using the AlphaScreen detection mode.
[…]
In general terms: In Alpha technology, singlet oxygen from a donor bead excites a nearby acceptor bead.
On to `O=C1c2ccc(O)c(O)c2C(=O)c2c(O)ccc(O)c21`, for which the Potency result was “inactive”.

Turning to `C=CS(=O)(=O)c1ccc(Oc2ccc(S(=O)(=O)C=C)cc2)cc1`, the Potency was 7.08 µM (active).

In the case of `C=C[C@@]1(C)CC(=O)[C@@]2(O)[C@@]3(C)[C@@H](O)CCC(C)(C)[C@@H]3[C@H](OC(=O)CCN(C)C)[C@H](OC(C)=O)[C@@]2(C)O1`, the Potency is 0.282 µM (active).

On to `CC(/C=C/c1ccccc1)=N\Nc1ccccc1[N+](=O)[O-]`, for which the Potency result was “inactive”.

Turning to `CCOC(=O)c1ccc(NC(=O)c2ccc(C)c(S(=O)(=O)N3CCOCC3)c2)cc1`, the Potency is 8.91 µM (active).

Take `C/C(=N\Nc1nnc(-c2ccccc2)c(-c2ccccc2)n1)c1cccc([N+](=O)[O-])c1`: the Potency result was “inactive”.

`CN(C)c1ccc(-c2ccc3ncnc(NCc4ccccc4)c3c2)cc1`: the Potency was 15.8 µM (active).

On to `COc1ccc(C(=O)Nc2cccc(C(C)=O)c2)cc1S(=O)(=O)N1CCOCC1`, for which the Potency result was “inactive”.

Take `Cn1c(=O)cc(Nc2ccccc2)c2c(=O)n(-c3ccccc3)c(=O)n(-c3ccccc3)c21`: the Potency was 8.91 µM (active).

Take `O=S(=O)(c1ccccc1)N1CCN(c2cc(-c3ccccc3)nc3ncnn23)CC1`: the Potency was 31.6 µM (active).

Consider `O=C(c1cccs1)c1no[n+]([O-])c1C(=O)c1cccs1`, for which the Potency was 2 µM (active).

In the case of `CN(C)CCCn1cc(C2=C(c3c[nH]c4ccccc34)C(=O)NC2=O)c2ccccc21`, the Potency is 1.26 µM (active).

Turning to `CNc1cccc2c1C(=O)c1ccccc1C2=O`, the Potency was 14.1 µM (active).

`COc1ccc(CNc2ncnc3ccc(-c4cccc(NS(C)(=O)=O)c4)cc23)c(OC)c1`: the Potency was 15.8 µM (active).

Turning to `CC(=O)N1CCC(=NNc2nc3ccccc3s2)CC1`, the Potency result was “inactive”.

Take `c1ccc(-c2csc(-c3nc4ccccc4[nH]3)n2)cc1`: the Potency is 35.5 µM (active).

With `O=C(Nc1nccs1)c1cc2sccc2n1Cc1ccc(F)cc1`, the Potency result is “inactive”.

Regarding `COc1ccc(C(=O)OC(COc2ccccc2)Cn2ccnc2)cc1` (stereo not given), the Potency was 15.8 µM (active).

`COc1cc(C(=O)Nc2nc(-c3cccs3)cs2)cc(OC)c1OC`: the Potency was 12.6 µM (active).

On to `O=C(Nc1nc(-c2ccccc2)cs1)c1ccc(N2CCOCC2)c([N+](=O)[O-])c1`, for which the Potency is 7.08 µM (active).

As for `CN(C)c1cc2c(Nc3ccc4c(cnn4Cc4ccccc4)c3)ncnc2cn1`, the Potency result was “inactive”.

Regarding `COc1ccc(CC(=O)Nc2cccc(-c3nnc(-c4ccc(C)cc4)o3)c2)cc1OC`, the Potency was 5.62 µM (active).

Regarding `O=C1c2ccccc2C(=O)c2c1cccc2N1CCCC1`, the Potency was 17.8 µM (active).

Turning to `CCCNc1ncnc2sc(C)c(C)c12`, the Potency result is “inactive”.

With `CS(=O)(=O)CCNCc1nc(-c2ccc3ncnc(Nc4ccc(OCc5cccc(F)c5)c(Cl)c4)c3c2)cs1`, the Potency result is “inactive”.

Regarding `CCOc1ccc(/C(O)=C2/C(=O)C(=O)N(c3ncccn3)C2c2ccccc2)cc1` (stereo not given), the Potency entry is “inactive”.

For the molecule `Cc1ccc(Nc2ncnc3sc(C)c(C)c23)cc1`, the Potency result is “inactive”.

In the case of `O=C(Nc1ccc(N2CCN(C(=O)c3ccccc3)CC2)cc1)c1cc2ccccc2o1`, the Potency is 12.6 µM (active).

Take `Cc1noc(NS(=O)(=O)c2ccc(NC(=O)COc3ccc(Cl)cc3Cl)cc2)c1C`: the Potency result is “inactive”.

Consider `CC1(C)OC(c2ccccc2)=C/C(=C/C=C2C(=O)c3ccccc3C2=O)O1`, for which the Potency is 14.1 µM (active).

For the molecule `N#CC(=C(/N)Sc1ccccc1N)/C(C#N)=C(/N)Sc1ccccc1N`, the Potency is 0.501 µM (active).

As to `CN(C)c1ccc(Nc2c3c4c(cccc4n(C)c2=O)C(=O)c2ccccc2-3)cc1`, the Potency is 14.1 µM (active).

As to `COc1ccc(CC(=O)Nc2cccc(-c3nnc(-c4cccc(C)c4)o3)c2)cc1OC`, the Potency was 4.47 µM (active).

In the case of `COc1ccc(N=C2C(=Nc3ccc(OC)cc3)N(c3ccc(N(C)C)cc3)C(=S)N2c2ccc(OC)cc2)cc1`, the Potency is 5.62 µM (active).

With `COc1cc2ncnc(Nc3cccc(Cl)c3)c2cc1OC`, the Potency entry is “inactive”.

As for `C=C[C@@]1(C)CC(=O)[C@@]2(O)[C@@]3(C)[C@@H](O)CCC(C)(C)[C@@H]3[C@H](O)[C@H](OC(C)=O)[C@@]2(C)O1`, the Potency entry is “inactive”.

Regarding `N#CC(C#N)=c1ccc2c(c1)N1C3=C(CCCC3)CC3CCCCC31N=2` (stereo not given), the Potency was 5.01 µM (active).

Take `COc1ccc(C2=Nn3c(nnc3-c3ccccc3OC)SC2)cc1OC`: the Potency was 2.24 µM (active).

In the case of `CCN(C1CCCCC1)S(=O)(=O)c1ccc(S(=O)(=O)NCc2ccncc2)cc1`, the Potency entry was “inactive”.

On to `COc1cccc(/C=N/Nc2cc(-n3nc(C)cc3-c3ccccc3)ncn2)c1O`, for which the Potency entry is “inactive”.

The values are drawn from PubChem BioAssay AID1724 (National Center for Advancing Translational Sciences (NCATS), 2009).
